In PubChem BioAssay (NCATS):
Results filed as inconclusive are left out. The source made the active and inactive calls. Unless noted, calls come from the whole dose curve.

Experiments:
[1] = qHTS assay for measurement of the activity of small molecule inhibitors on Zika virus induced Caspase-3 activity in human iPSC derived neural progenitor cells (hNPCs) (AID 1224857; active = well fitted inhibition curve with a large enough effect; note: nearly all actives have a fitted effect of over 65% in size); conditions: hNPCs ZIKV-induced caspase-3/7, Caspase-Glo luminescence, 6 h; series mostly up to 45.7 µM
How it was run: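 Human iPSC-derived neural progenitor cells pretreated 1 hr with compounds, then infected with Zika virus (2 FFU/cell) for 6 hours at 37 C. Caspase-3/7 measured by Caspase-Glo luminescence; % inhibition calculated from induction scaled to uninfected (0%) and infected (100%) wells.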

[2] = qHTS assay for measurement of the activity of small molecule inhibitors on Zika virus induced Caspase-3 activity in human astrocytoma cells (AID 1224859; active = well fitted inhibition curve with a large enough effect); conditions: SNB-19 ZIKV-induced caspase-3/7, luminescence, 6 h; series mostly up to 45.7 µM
How it was run: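 SNB-19 astrocytoma cells, 250/well, pretreated 1 h with compounds, then Zika virus at 2 FFU/cell for 6 h at 37 C; Caspase-Glo 3/7 luminescence after 30 min; percent inhibition normalised to uninfected and infected controls.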

[3] = Natriuretic polypeptide receptor (hNpr1) antagonism - Pilot counterscreen GloSensor control cell line (AID 1347045); conditions: HEK293 cGMP GloSensor cells, SNP-stimulated luminescence, 20 min; series mostly up to 38.3 µM
How it was run: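 HEK293 cells carrying the GloSensor cGMP sensor (GIP/pGS-40F) were loaded with 2% GloSensor reagent for 2 h, exposed to compounds for 30 min, and then stimulated with 50 uM sodium nitroprusside for 20 min at room temperature.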

[4] = target: Atrial natriuretic peptide receptor 1 (Homo sapiens) (UniProt P16066); assay: Natriuretic polypeptide receptor (hNpr1) antagonism - Pilot screen (AID 1347049); conditions: hNpr1 cells, antagonist mode cGMP read-out; series mostly up to 57.5 µM;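 note: agonist-evoked cGMP luminescence read 20 min after hNppA addition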
How it was run: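 HEK293 cells expressing hNpr1 and GloSensor cGMP luciferase, 1500/well, loaded with 2% GloSensor reagent 2 h, compound 30 min at room temperature; luminescence read before and 20 min after 0.1 nM hNppA stimulation.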

[5] = target: Atrial natriuretic peptide receptor 2 (Homo sapiens) (UniProt P20594); assay: Natriuretic polypeptide receptor (hNpr2) antagonism - Pilot subtype selectivity assay (AID 1347050); conditions: NPR2-expressing cells, cGMP antagonist-mode read-out; series mostly up to 38.3 µM
How it was run: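 HEK293 cells expressing hNpr2 and a GloSensor cGMP luciferase sensor, 1500/well, preloaded 2 h with 2% GloSensor reagent, compound 30 min, then 1 nM hNppC for 20 min. Antagonism from luminescence after versus baseline pre-read; LOPAC in 1:5 titrations.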

Measured: Potency

Sequence of Atrial natriuretic peptide receptor 1 (Homo sapiens) (P16066 whole entry, looked up): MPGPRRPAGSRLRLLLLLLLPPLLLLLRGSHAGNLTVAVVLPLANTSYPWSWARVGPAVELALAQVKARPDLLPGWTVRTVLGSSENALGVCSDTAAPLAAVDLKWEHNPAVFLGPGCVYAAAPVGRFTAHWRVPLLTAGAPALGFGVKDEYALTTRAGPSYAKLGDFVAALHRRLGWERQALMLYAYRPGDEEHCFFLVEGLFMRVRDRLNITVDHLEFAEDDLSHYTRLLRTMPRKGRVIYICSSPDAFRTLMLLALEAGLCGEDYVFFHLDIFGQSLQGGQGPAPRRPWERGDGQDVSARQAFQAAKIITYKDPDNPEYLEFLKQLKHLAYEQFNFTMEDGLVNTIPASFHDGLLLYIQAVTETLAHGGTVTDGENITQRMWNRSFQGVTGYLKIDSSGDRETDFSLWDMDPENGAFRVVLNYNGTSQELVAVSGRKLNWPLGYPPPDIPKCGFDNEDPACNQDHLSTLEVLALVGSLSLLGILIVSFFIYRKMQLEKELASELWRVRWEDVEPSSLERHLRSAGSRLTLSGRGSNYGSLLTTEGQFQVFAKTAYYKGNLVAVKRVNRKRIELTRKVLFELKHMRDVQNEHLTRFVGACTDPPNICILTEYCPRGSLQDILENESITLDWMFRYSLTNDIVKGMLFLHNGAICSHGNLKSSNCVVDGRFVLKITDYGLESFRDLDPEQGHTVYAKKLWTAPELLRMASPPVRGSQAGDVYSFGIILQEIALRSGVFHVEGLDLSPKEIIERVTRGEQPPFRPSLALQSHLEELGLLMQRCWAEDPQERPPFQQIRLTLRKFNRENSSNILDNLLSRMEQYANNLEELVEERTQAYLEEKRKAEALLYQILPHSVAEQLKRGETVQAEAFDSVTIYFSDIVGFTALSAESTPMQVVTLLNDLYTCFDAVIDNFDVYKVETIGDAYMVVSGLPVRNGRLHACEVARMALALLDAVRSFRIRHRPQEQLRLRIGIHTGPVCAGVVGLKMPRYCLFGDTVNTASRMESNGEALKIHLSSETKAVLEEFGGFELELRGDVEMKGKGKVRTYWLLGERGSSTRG
Sequence of Atrial natriuretic peptide receptor 2 (Homo sapiens) (P20594 whole entry, looked up): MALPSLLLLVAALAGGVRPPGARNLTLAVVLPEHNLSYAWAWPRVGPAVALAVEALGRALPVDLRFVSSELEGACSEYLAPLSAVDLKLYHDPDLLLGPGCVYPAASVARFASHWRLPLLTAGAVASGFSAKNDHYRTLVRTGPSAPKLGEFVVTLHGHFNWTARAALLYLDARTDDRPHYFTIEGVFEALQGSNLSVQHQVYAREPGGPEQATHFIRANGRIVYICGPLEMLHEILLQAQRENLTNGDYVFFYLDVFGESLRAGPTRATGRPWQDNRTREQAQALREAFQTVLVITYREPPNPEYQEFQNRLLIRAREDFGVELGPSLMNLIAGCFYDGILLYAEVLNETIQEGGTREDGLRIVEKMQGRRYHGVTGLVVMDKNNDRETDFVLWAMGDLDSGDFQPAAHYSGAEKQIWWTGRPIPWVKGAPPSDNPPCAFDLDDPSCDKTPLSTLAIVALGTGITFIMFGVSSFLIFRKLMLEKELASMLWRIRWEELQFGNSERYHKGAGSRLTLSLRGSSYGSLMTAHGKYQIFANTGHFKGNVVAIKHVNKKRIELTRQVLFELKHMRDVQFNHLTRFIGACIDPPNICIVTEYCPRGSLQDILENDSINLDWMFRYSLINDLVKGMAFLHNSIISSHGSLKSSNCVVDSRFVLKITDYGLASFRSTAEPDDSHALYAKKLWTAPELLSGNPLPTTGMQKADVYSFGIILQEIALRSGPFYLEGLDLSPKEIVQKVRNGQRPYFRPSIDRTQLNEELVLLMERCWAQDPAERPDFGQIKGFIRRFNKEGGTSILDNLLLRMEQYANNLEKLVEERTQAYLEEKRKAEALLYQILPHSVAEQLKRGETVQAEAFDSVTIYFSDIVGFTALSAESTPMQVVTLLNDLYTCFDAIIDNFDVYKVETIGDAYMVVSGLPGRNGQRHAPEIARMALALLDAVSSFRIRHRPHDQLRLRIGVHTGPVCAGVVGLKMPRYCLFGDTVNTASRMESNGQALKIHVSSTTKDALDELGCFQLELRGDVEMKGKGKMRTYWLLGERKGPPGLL

O=C(O)[C@H]1NCCC[C@H]1C(=O)O
inactive: [1] | [2] | [3] | [4] | [5]

C#CCn1c(=O)c2c(ncn2C)n(C)c1=O
inactive: [1] | [2] | [3] | [4] | [5]

CC(N)(Cc1ccc(O)cc1)C(=O)O (stereo not given)
inactive: [1] | [2] | [3] | [4] | [5]

Fc1ccc(CN(C2=NCCN2)c2c(Cl)cccc2Cl)cc1
inactive: [1] | [2] | [3] | [4] | [5]

O=C(O)C1=CC(=C(c2ccc(O)c(C(=O)O)c2)c2ccc(O)c(C(=O)O)c2)C=CC1=O
inactive: [1] | [2] | [3] | [4] | [5]

Nc1ncnc2c1ncn2C1CCCC1
inactive: [1] | [2] | [3] | [4] | [5]

NC(=O)CC[C@H](N)C(=O)O
inactive: [1] | [2] | [3] | [4] | [5]

COc1ccc2c(c1)c(CC(=O)O)c(C)n2C(=O)c1ccccc1
inactive: [1] | [2] | [3] | [4] | [5]

CNCCNS(=O)(=O)c1cccc2cnccc12
inactive: [1] | [2] | [3] | [4] | [5]

N=C(N)SCCc1cnc[nH]1
inactive: [1] | [2] | [3] | [4] | [5]

Clc1nccc2c1ccc1ccccc12
inactive: [1] | [2] | [3] | [4] | [5]

Nc1nc2c(nc(Br)n2C2OC3COP(=O)(O)O[C@@H]3C2O)c(=O)[nH]1 (stereo not given in full)
inactive: [1] | [2] | [3] | [4] | [5]

O=C(O)/C(=C/c1c(C(=O)O)[nH]c2cc(Cl)cc(Cl)c12)c1ccccc1
inactive: [1] | [2] | [3] | [4] | [5]
